The panel holds about 83,000 compounds, 20% with a hit somewhere; the sample as a whole holds those more often.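 Treatment: one concentration, 48 hours, 96-well format. Scoring: percent growth, with anything below 10 considered active.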 Activity calls are given as the source filed them.
Legend:
Experiment in all cases: NCI-60 one-dose screen, 48 h (100 = growth as untreated, 0 = no growth, -100 = all killed)
Details in all cases: 10 µM
SK-MEL-2 melanoma = test system: SK-MEL-2 melanoma
EKVX NSCLC = test system: EKVX NSCLC
UO-31 renal = test system: UO-31 renal
TK-10 renal = test system: TK-10 renal
ACHN renal = test system: ACHN renal
CAKI-1 renal = test system: CAKI-1 renal
A498 renal = test system: A498 renal
CCRF-CEM leukemia = test system: CCRF-CEM leukemia
MOLT-4 leukemia = test system: MOLT-4 leukemia
SR leukemia = test system: SR leukemia
RPMI-8226 leukemia = test system: RPMI-8226 leukemia
OVCAR-8 ovarian = test system: OVCAR-8 ovarian
OVCAR-5 ovarian = test system: OVCAR-5 ovarian
OVCAR-4 ovarian = test system: OVCAR-4 ovarian
SK-OV-3 ovarian = test system: SK-OV-3 ovarian
IGROV1 ovarian = test system: IGROV1 ovarian
OVCAR-3 ovarian = test system: OVCAR-3 ovarian
HS 578T breast = test system: HS 578T breast
NCI/ADR-RES ovarian = test system: NCI/ADR-RES ovarian

Measured: growth

O=c1cc(CSc2nnc(-c3ccccc3)n2-c2ccc(F)cc2)c2ccc3ccccc3c2o1
inactive: SK-MEL-2 melanoma 79.7% | EKVX NSCLC 95.3% | UO-31 renal 65.6% | TK-10 renal 104% | ACHN renal 99% | CAKI-1 renal 88.6% | A498 renal 118% | CCRF-CEM leukemia 108% | MOLT-4 leukemia 82.7% | SR leukemia 88.5% | RPMI-8226 leukemia 101% | OVCAR-8 ovarian 93% | OVCAR-5 ovarian 94% | OVCAR-4 ovarian 99.2% | SK-OV-3 ovarian 99.7% | IGROV1 ovarian 92.2% | OVCAR-3 ovarian 97.5% | HS 578T breast 103% | NCI/ADR-RES ovarian 84.3%

COc1ccc2oc(=O)cc(C3c4ccc([nH]4)C(c4cc(=O)oc5ccc(OC)cc45)c4ccc([nH]4)C(c4cc(=O)oc5ccc(OC)cc45)c4ccc([nH]4)C(c4cc(=O)oc5ccc(OC)cc45)c4ccc3[nH]4)c2c1 (configuration not stated)
active: SK-MEL-2 melanoma 1.72% | UO-31 renal -44.9% | TK-10 renal -32.1% | ACHN renal 1.03% | CAKI-1 renal -22.1% | A498 renal -17.4% | CCRF-CEM leukemia 0.0782% | MOLT-4 leukemia -8.61% | SR leukemia -15.9% | RPMI-8226 leukemia -6.88% | OVCAR-8 ovarian -10.9% | OVCAR-5 ovarian 3.08% | OVCAR-4 ovarian 0.347% | SK-OV-3 ovarian 0.72% | OVCAR-3 ovarian -85.2% | HS 578T breast 8.18% | NCI/ADR-RES ovarian 5.87%
inactive: EKVX NSCLC 27.8% | IGROV1 ovarian 19.7%

Cc1ccc(-n2c(-c3cc4c([nH]c5ccccc54)c(-c4cccc(O)c4)n3)n[nH]c2=S)cc1
inactive: EKVX NSCLC 19.4% | UO-31 renal 30.9% | TK-10 renal 24.9% | ACHN renal 32.6% | OVCAR-5 ovarian 50.1% | OVCAR-4 ovarian 26.4% | HS 578T breast 23.4% | NCI/ADR-RES ovarian 61.7%
active: SK-MEL-2 melanoma -48.1% | CAKI-1 renal 7.33% | A498 renal -40% | CCRF-CEM leukemia 7.56% | MOLT-4 leukemia 0.747% | SR leukemia -21.8% | RPMI-8226 leukemia -14.1% | OVCAR-8 ovarian 0.787% | SK-OV-3 ovarian -14.5% | IGROV1 ovarian -3.48% | OVCAR-3 ovarian -36.1%

CCOC(=S)Sc1ccc([N+](=O)[O-])cc1[N+](=O)[O-]
inactive: SK-MEL-2 melanoma 91.4% | EKVX NSCLC 98% | UO-31 renal 78.1% | TK-10 renal 94% | ACHN renal 60.4% | CAKI-1 renal 29.9% | A498 renal 88.2% | CCRF-CEM leukemia 14.4% | MOLT-4 leukemia 48.5% | SR leukemia 18.3% | RPMI-8226 leukemia 11.9% | OVCAR-8 ovarian 93.3% | OVCAR-5 ovarian 99.2% | OVCAR-4 ovarian 113% | SK-OV-3 ovarian 97.1% | IGROV1 ovarian 99.2% | OVCAR-3 ovarian 62.2% | HS 578T breast 98% | NCI/ADR-RES ovarian 102%

O=C(N/N=C\c1cc(Cl)ccc1O)c1ccncc1
inactive: SK-MEL-2 melanoma 96.9% | EKVX NSCLC 83.2% | UO-31 renal 41.6% | TK-10 renal 66.3% | ACHN renal 27.7% | CAKI-1 renal 49.2% | A498 renal 104% | CCRF-CEM leukemia 11.3% | MOLT-4 leukemia 15.9% | SR leukemia 26.8% | RPMI-8226 leukemia 52.7% | OVCAR-8 ovarian 44.5% | OVCAR-5 ovarian 83.9% | OVCAR-4 ovarian 31.4% | SK-OV-3 ovarian 59.4% | IGROV1 ovarian 33% | OVCAR-3 ovarian 19.1% | HS 578T breast 125% | NCI/ADR-RES ovarian 26.8%

CC(C)c1[nH]nc2c(NCc3ccc(-c4ccccn4)cc3)nc(SCCN)nc12
active: SK-MEL-2 melanoma -82.1% | EKVX NSCLC 1.6% | UO-31 renal 0.673% | TK-10 renal -2.72% | ACHN renal 6.26% | A498 renal -69.5% | CCRF-CEM leukemia -0.568% | MOLT-4 leukemia -0.423% | SR leukemia -7.09% | RPMI-8226 leukemia -16.7% | OVCAR-4 ovarian -3.8% | SK-OV-3 ovarian 3.32% | OVCAR-3 ovarian 5.51%
inactive: CAKI-1 renal 25.6% | OVCAR-8 ovarian 10.9% | OVCAR-5 ovarian 13.6% | IGROV1 ovarian 10.3% | HS 578T breast 11.1% | NCI/ADR-RES ovarian 48%

c1ccc(CC(NCCNC(Cc2ccccc2)c2ccccc2)c2ccccc2)cc1 (configuration not stated)
active: CAKI-1 renal 7.43% | MOLT-4 leukemia -13.2% | SR leukemia -33.7% | RPMI-8226 leukemia -41.1%
inactive: SK-MEL-2 melanoma 69.8% | EKVX NSCLC 23% | UO-31 renal 27.3% | TK-10 renal 61.1% | ACHN renal 20.6% | A498 renal 61.8% | CCRF-CEM leukemia 10.1% | OVCAR-8 ovarian 22.5% | OVCAR-5 ovarian 55.2% | OVCAR-4 ovarian 35.6% | SK-OV-3 ovarian 84% | IGROV1 ovarian 36.4% | OVCAR-3 ovarian 22.9% | HS 578T breast 73.4% | NCI/ADR-RES ovarian 38.8%

NC(=O)C1CCCN(Cc2c[nH]c3ccccc23)C1 (configuration not stated)
inactive: SK-MEL-2 melanoma 86.5% | EKVX NSCLC 99.9% | UO-31 renal 75.4% | TK-10 renal 93.7% | ACHN renal 103% | CAKI-1 renal 94.4% | A498 renal 81% | CCRF-CEM leukemia 106% | MOLT-4 leukemia 99.2% | SR leukemia 96.9% | RPMI-8226 leukemia 105% | OVCAR-8 ovarian 98.3% | OVCAR-5 ovarian 99.8% | OVCAR-4 ovarian 108% | SK-OV-3 ovarian 100% | IGROV1 ovarian 102% | OVCAR-3 ovarian 104% | HS 578T breast 96.6% | NCI/ADR-RES ovarian 94.8%

CC(C)c1[nH]nc2c(NCc3ccc(-c4ccccn4)cc3)nc(SCCN(C)C)nc12
inactive: UO-31 renal 16.7% | CAKI-1 renal 18.9% | OVCAR-8 ovarian 13.9% | OVCAR-5 ovarian 21.4% | IGROV1 ovarian 16.2% | HS 578T breast 21.4%
active: SK-MEL-2 melanoma -65.6% | EKVX NSCLC -5.89% | TK-10 renal 6.52% | ACHN renal 7.84% | A498 renal -66.3% | CCRF-CEM leukemia 1.67% | MOLT-4 leukemia -8.11% | SR leukemia -10.3% | RPMI-8226 leukemia -14.4% | OVCAR-4 ovarian -1.82% | SK-OV-3 ovarian 8.24% | OVCAR-3 ovarian 4.83% | NCI/ADR-RES ovarian 7.1%

Cc1ccc2c(c1)-c1cc(C)nn1-c1ccc(C#N)cc1O2
inactive: SK-MEL-2 melanoma 44.7% | EKVX NSCLC 65.7% | UO-31 renal 47.4% | TK-10 renal 84.1% | ACHN renal 91.5% | CAKI-1 renal 71.9% | A498 renal 47.2% | CCRF-CEM leukemia 46.2% | MOLT-4 leukemia 49.6% | SR leukemia 28% | RPMI-8226 leukemia 54.3% | OVCAR-8 ovarian 70.4% | OVCAR-5 ovarian 94.1% | OVCAR-4 ovarian 76.9% | SK-OV-3 ovarian 53.3% | IGROV1 ovarian 64.5% | OVCAR-3 ovarian 61.8% | HS 578T breast 56.4% | NCI/ADR-RES ovarian 40.1%

COCCOC(=O)NC(=O)Nc1ccc(C(=O)c2ccc(Cl)cc2)cc1
active: OVCAR-3 ovarian 6.85%
inactive: SK-MEL-2 melanoma 27.6% | EKVX NSCLC 31.4% | UO-31 renal 40.3% | TK-10 renal 53.2% | ACHN renal 42.7% | CAKI-1 renal 32.8% | A498 renal 19.3% | CCRF-CEM leukemia 18.5% | MOLT-4 leukemia 32.7% | SR leukemia 22.2% | RPMI-8226 leukemia 19.2% | OVCAR-8 ovarian 40.4% | OVCAR-5 ovarian 90.7% | OVCAR-4 ovarian 56.9% | SK-OV-3 ovarian 27.2% | IGROV1 ovarian 51.3% | HS 578T breast 32% | NCI/ADR-RES ovarian 18.9%

NC1CCC(Nc2nc(NCc3cc(Cl)ccc3O)c3ncn(C4CCCC4)c3n2)CC1 (configuration not stated)
active: SK-MEL-2 melanoma -73.7% | EKVX NSCLC -18.7% | UO-31 renal 1.65% | TK-10 renal -3.98% | ACHN renal -5.98% | CAKI-1 renal 9.61% | A498 renal -67.1% | CCRF-CEM leukemia -0.96% | MOLT-4 leukemia -15.5% | SR leukemia -15.9% | RPMI-8226 leukemia -25.1% | OVCAR-8 ovarian 8.24% | OVCAR-4 ovarian -6.96% | SK-OV-3 ovarian 2.6% | IGROV1 ovarian 1.62% | OVCAR-3 ovarian -20.2% | HS 578T breast -1.92%
inactive: OVCAR-5 ovarian 17.3% | NCI/ADR-RES ovarian 26.3%

CCCCCCCCCCCCc1ccc(C(=O)/C=C/C(=O)O)cc1
active: CCRF-CEM leukemia -17.6% | MOLT-4 leukemia -15.1% | SR leukemia -28.1% | RPMI-8226 leukemia 6.04%
inactive: SK-MEL-2 melanoma 93.1% | EKVX NSCLC 99.9% | UO-31 renal 85.3% | TK-10 renal 68.7% | ACHN renal 55.9% | CAKI-1 renal 91.1% | A498 renal 81.7% | OVCAR-8 ovarian 67.1% | OVCAR-5 ovarian 94.1% | OVCAR-4 ovarian 70.9% | SK-OV-3 ovarian 98.6% | IGROV1 ovarian 72.7% | OVCAR-3 ovarian 47% | HS 578T breast 93.7% | NCI/ADR-RES ovarian 100%

O=S(=O)(NC1c2ccccc2Oc2ccccc21)c1cc(Cl)ccc1Cl
inactive: SK-MEL-2 melanoma 103% | EKVX NSCLC 98.6% | UO-31 renal 79.3% | TK-10 renal 95.6% | ACHN renal 82.7% | CAKI-1 renal 88.7% | A498 renal 94.3% | CCRF-CEM leukemia 74.8% | MOLT-4 leukemia 96.7% | SR leukemia 66.8% | RPMI-8226 leukemia 96.7% | OVCAR-8 ovarian 93.5% | OVCAR-5 ovarian 109% | OVCAR-4 ovarian 80.9% | SK-OV-3 ovarian 98.1% | IGROV1 ovarian 95.5% | OVCAR-3 ovarian 98.7% | HS 578T breast 102% | NCI/ADR-RES ovarian 93.5%

O=C(N/N=c1/ccoc2cccnc12)N1CCN(c2ncccn2)CC1
inactive: SK-MEL-2 melanoma 11.8% | EKVX NSCLC 17.4% | UO-31 renal 24.8% | TK-10 renal 27.4% | ACHN renal 25.1% | CAKI-1 renal 26% | A498 renal 45.3% | CCRF-CEM leukemia 30.5% | SR leukemia 20.6% | RPMI-8226 leukemia 30.6% | OVCAR-8 ovarian 25.3% | OVCAR-5 ovarian 50% | OVCAR-4 ovarian 18.3% | SK-OV-3 ovarian 15.4% | IGROV1 ovarian 31.4% | OVCAR-3 ovarian 30.6% | NCI/ADR-RES ovarian 10.1%
active: MOLT-4 leukemia 8.23%

COc1cccc(C(=O)N(c2ccc(F)c(F)c2)C(C(=O)NC(C)(C)C)c2cc3c(C)cc(C)cc3nc2Cl)c1 (configuration not stated)
inactive: SK-MEL-2 melanoma 77.1% | EKVX NSCLC 54.5% | UO-31 renal 48.5% | TK-10 renal 70.5% | ACHN renal 59.4% | CAKI-1 renal 42.9% | A498 renal 59.8% | CCRF-CEM leukemia 53.8% | MOLT-4 leukemia 43.8% | SR leukemia 67.6% | RPMI-8226 leukemia 42.9% | OVCAR-8 ovarian 84.1% | OVCAR-4 ovarian 48.7% | SK-OV-3 ovarian 75.5% | IGROV1 ovarian 77.2% | OVCAR-3 ovarian 60.3% | HS 578T breast 79.8% | NCI/ADR-RES ovarian 73.2%
